Screens from PubChem BioAssay.
G9a block = qHTS Assay for Inhibitors of Histone Lysine Methyltransferase G9a; Histone-lysine N-methyltransferase EHMT2 (Homo sapiens), Q96KQ7; G9a H3K9 monomethylation, AlphaScreen, 2 h; AID 504332, 2011; hit rate 8.8% among 350,000; Potency, µM (doses to about 102 µM), for the others: at the top dose activity, negative = inhibition, hits mostly inhibitors; further: on the % scale 0 is the no-effect control and ±100 the full control effect; nearly all actives have a fitted effect of over 75% in size
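Methyltransferase reactions run at room temperature for 2 h (20 nM enzyme, 500 nM biotin-H3K9 peptide, 20 uM SAM) after a 15 min compound preincubation; product detected by AlphaScreen beads and anti-H3K9me1 antibody.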
JMJD2A Tudor = qHTS Assay for Inhibitors of JMJD2A-Tudor Domain; Lysine-specific demethylase 4A (Homo sapiens), O75164; AlphaScreen JMJD2A-Tudor / H3K4me3 peptide binding; Potency, µM (highest dose often 114 µM), for the others: top-dose activity change, negative = inhibition, hits mostly inhibitors; hit rate 4.4% among 390,000; AID 504339, 2011; further: on the % scale 0 is the no-effect control and ±100 the full control effect; nearly all actives have a fitted effect of over 50% in size
BAZ2B block = qHTS Assay for Inhibitors of BAZ2B. Bromodomain adjacent to zinc finger domain protein 2B (Homo sapiens), Q9UIF8. AlphaScreen BAZ2B-H3K14Ac peptide displacement. Potency, µM (highest dose often 114 µM), without a hit: at the highest dose activity change, negative = inhibition, most hits filed as inhibitors. hit rate 4.4% among 360,000; further: on the % scale 0 is the no-effect control and ±100 the full control effect; nearly all actives have a fitted effect of over 60% in size
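Complex of BAZ2B and biotin-H3K14Ac (50 nM apiece) forms over 30 min at RT, then faces library compounds up to 110 uM for another 30 min; AlphaScreen beads added, 20 min dark incubation, luminescence read.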
Sfp inh = qHTS Assay for Inhibitors of Bacillus subtilis Sfp phosphopantetheinyl transferase (PPTase). Biochemical Sfp PPTase activity, qHTS. hit rate 3.5% among 310,000. 4'-phosphopantetheinyl transferase ffp (Bacillus subtilis), Q9F4F7. Potency, µM, without a hit: largest response in the series, negative = inhibition, most hits filed as inhibitors;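 further: the enzyme is Sfp with the accession as filed and its product quenches rhodamine fluorescence; 0% = enzyme reaction without inhibitor and -100% = no enzyme wells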
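Step 1, compound plus 15 nM Sfp-PPTase, 15 min, room temperature. Step 2, add rhodamine-CoA (5 uM) and BHQ-2-YbbR (12.5 uM). Step 3, read 525/598 nm fluorescence at 0 and 30 min.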
L3MBTL1 block = qHTS Assay for the Inhibitors of L3MBTL1 | Lethal(3)malignant brain tumor-like protein 1 (Homo sapiens), Q9Y468 | AlphaScreen L3MBTL1–H3K9me1 peptide binding | Potency, µM (series often up to 57.1 µM), for the others: at the highest dose activity, negative = inhibition, actives largely listed as inhibitors | hit rate 0.66% among 230,000; further: on the % scale 0 is the no-effect control and ±100 the full control effect; nearly all actives have a fitted effect of over 60% in size
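Displacement of a biotinylated histone H3(1-15) peptide monomethylated at Lys9 (75 nM) from L3MBTL1 (50 nM) was measured by AlphaScreen after a 30 min room-temperature compound incubation; cefsulodin titration served as intraplate control.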
HP1b binding inh = HTS for Inhibitors of HP1-beta Chromodomain Interactions with Methylated Histone Tails | AlphaScreen HP1-beta / biotin-H3K9me3 peptide binding | Potency, µM (doses to about 114 µM), inactives show at the top dose activity change, negative = inhibition, usual class: inhibitors | hit rate 0.56% among 390,000 | AID 540317, 2011; further: nearly all actives have a fitted effect of over 70% in size
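AlphaScreen: HP1-beta (50 nM) preformed 30 min with biotin-H3(1-18)K9me3 peptide (50 nM) in PBS pH 7.4, 0.01% Tween-20. Compound added for 30 min at RT, then streptavidin donor/nickel chelate acceptor beads (10 ug/mL) for 30 min.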
* = called active by the depositor; ? = inconclusive; . = no result given; [ ] = remark or other dose. In the library only some 12% were active in any assay of this set; here they are far more common. The call rests on the fitted dose curve; in most records, active means well fitted curve in the direction sought with a large enough effect; inconclusive means small, poorly fitted or top-dose-only effect, or another doubt; inactive means no such curve, though single readings can be large; an effect the other way counts as inactive or inconclusive. Potency means the concentration at half of the fitted maximal effect.

SMILES	G9a block	JMJD2A Tudor	BAZ2B block	Sfp inh	L3MBTL1 block	HP1b binding inh
CC1(C)Cc2c(c(N3CCOCC3)nc3sc4c(NCc5ccco5)nnnc4c23)CS1	17.8µM*	-8.0%	-32.4%	?	20.9%[11.4 µM]	9.9%
COc1ccc(-c2cn3nc(N4CCCC(C(=O)Nc5cccc(Cl)c5C)C4)sc3n2)cc1 (stereo unspecified)	-34.6%[59 µM]	-9.2%	-1.5%	.	.	15.9%
O=C(CN1C(=O)COc2ccc(S(=O)(=O)NC3CCCC3)cc21)Nc1ccc(Cl)cc1F	-7.8%[59 µM]	?	-3.6%	.	.	3.3%
Cc1cccc(NC(=S)Nc2cccc(C(F)(F)F)c2)n1	7.1%[59 µM]	-7.6%	-6.2%	-6.7%	1.6%	53.3%
COc1ccc2c(c1)C(c1ccc(N3CCOCC3)cc1)=NNC(c1cccnc1)=N2	-4.8%[59 µM]	-35.9%	?	0.7%	-14.2%	-14.7%
CCc1ccc(CNC(=O)C2CCN(c3nnc(-n4c(C)ccc4C)s3)CC2)cc1	-2.2%[59 µM]	-25.8%	-14.0%	.	.	10.3%
C=CCc1cc(Cl)ccc1OCCCNC(C)CC (stereo unspecified)	10µM*	22.4µM*	-30.5%	-6.0%	9.8%	?
N#CC1=C2SCCN2C(=O)C(C#N)C12CCCCC2 (stereo unspecified)	22.4µM*	-25.4%	-38.2%	5.3%	-0.9%	18.6%
Cc1ccc(C)c(NC(=O)C(=O)NCCc2csc3nc(-c4ccccc4C)nn23)c1	11.0%[59 µM]	-21.4%	-7.3%	.	.	9.6%[57 µM]
Cn1c(=O)n(Cc2ccccc2Cl)c(=O)c2c1nc1n2CCN1c1ccccc1	-32.7%[59 µM]	-8.9%	-3.0%	.	.	32.2%
CCc1c(C)sc(NC(=O)c2cc(C)on2)c1C#N	.	-9.3%	1.6%	-5.1%	2.0%	4.7%
COc1ccc(/C=C/CN2CCN(CC(C)C)C(CCO)C2)cc1 (stereo unspecified)	?	-14.1%	-2.4%	11.9%	-0.1%	23.8%
Cc1c(CCNC(=O)c2ccc(Br)o2)sc2nc(-c3ccc(F)cc3)nn12	-4.6%[59 µM]	50.1µM*	-23.1%	.	.	23.8%
CCCCc1nc2sc3c(SCCN(C)C)ncnc3c2c2c1CCC2	?	50.1µM*	-26.8%	?	-7.6%	-22.2%
CC1=CC(C)(C)Nc2ccc(OC(=O)c3ccco3)cc21	?	?	50.1µM*	-7.6%	-13.9%	-13.4%
c1ccc(OCCN2CCOCC2)cc1	-29.1%[2.33 µM]	20µM*	35.5µM*	-10.6%	-5.1%	?
CN(C)C(=S)c1ccc(N(C)C)cc1	7.94µM*	-21.8%	?	15.8µM*	-24.2%	?
Cc1noc(C)c1-c1cncnc1NC1CC1	.	.	.	2.5%	.	.
CC(=O)C1=C(c2ccccc2)NC(=O)NC1c1ccc2c(c1)OCO2 (stereo unspecified)	.	-12.2%	-6.4%	2.2%	-1.9%	9.1%
CCN1C(c2ccccc2)=C(c2ccccc2)S/C1=C\C=C1/SC(=S)N(C)C1=O	.	7.94µM*	.	.	.	8.91µM*
O=C(Nc1nc(-c2ccco2)c(-c2ccco2)s1)C1CCC1	?	39.8µM*	31.6µM*	28.2µM*	?	50.1µM*
COc1ccc(Cl)c2sc(NC(=O)c3ccc(S(=O)(=O)N4CCOCC4)cc3)nc12	-36.1%[59 µM]	-5.5%	3.1%	.	.	20.2%[57 µM]
COC(=O)CSc1nc(-c2ccccc2)cc(-c2ccco2)c1C#N	8.2%[0.501 µM]	?	70.8µM*	?	?	9.1%
CCN(CC)S(=O)(=O)c1ccc(C)c(NC(=O)CNCc2ccccc2OC)c1	25.1µM*	11.2µM*	21.6%	?	.	-22.4%
CCN1CCN(C(=O)Nc2cccc3ccccc23)CC1	39.8µM*	-0.7%	?	0.4%	.	21.0%
SMILES	G9a block	JMJD2A Tudor	BAZ2B block	Sfp inh	L3MBTL1 block	HP1b binding inh
Cc1cc(C)n(-c2nnc(C)n2/N=C/c2ccccc2O)n1	-32.7%[12.7 µM]	7.94µM*	-3.7%	-14.1%	.	3.8%
CC(=O)N1CCc2c(sc3c2c(=O)n(-c2cc(Cl)ccc2C)c(=O)n3C)C1	-19.7%[59 µM]	-8.4%	-21.4%	.	.	34.0%
C#CCOCCOCCOCCNc1nc(N2CCN(C(=O)[C@H](CCCN=C(N)N)n3cc(C(N)[C@@H](C)CC)nn3)CC2)nc(N2CCN(C(=O)[C@H](CCC(=O)O)n3cc([C@@H](N)CO)nn3)CC2)n1 (stereo partly specified)	.	25.1µM*	.	.	-1.5%	3.2%
O=C(CSc1ccc(-c2ccccn2)nn1)Nc1nccs1	39.6%	2.51µM*	-9.3%	-17.1%	.	15.6%
CCc1ccc(NC(=O)CSc2nc3c([nH]c4ccccc43)c(=O)n2C)cc1	8.3%[59 µM]	-9.4%	3.5%	.	.	25.5%[57 µM]
CN(Cc1cc(=O)n2ccsc2n1)Cc1nc2ccccc2c(=O)[nH]1	?	-15.4%	.	4.47µM*	2.2%	39.8%
C[C@]12CCC(=O)C=C1CCC1C3CC[C@](O)(C(=O)CO)[C@@]3(C)CC3OC312 (stereo partly specified)	.	.	.	-2.1%	.	.
COc1ccc(-n2c(SCC(=O)NCc3ccco3)nc3sc4c(c3c2=O)CCN(C)C4)cc1	79.4µM*	-23.9%	-28.5%	-2.0%	.	-2.5%
CCCN1CNc2c(c(=O)[nH]c(=S)n2CCc2c(OC)cccc2OC)C1	.	-17.0%	.	.	.	22.2%
Fc1cccc(Cl)c1C1Nc2cccc3cccc(c23)N1	.	?	31.6µM*	-14.7%	.	-15.5%
CCOC(=O)c1c(NC(=O)c2noc(C)c2[N+](=O)[O-])sc(C(C)=O)c1C	39.8µM*	-28.5%	-3.8%	-20.8%	.	-20.6%
CCn1c(SCC(=O)N/N=C/c2ccccc2OCC(=O)O)nnc1-c1ccc(OC)cc1	-22.6%	-17.6%	56.2µM*	-1.9%	-14.2%	-6.9%
CCOC(=O)NNC1CC(=O)N(c2ccccc2)C1=O (stereo unspecified)	?	-12.5%	0.4%	-7.5%	2.0%	13.8%
CCOC(=O)c1cc(C(=O)OCC)c(=O)[nH]c1C	24.3%	-10.4%	26.2%	?	32.7%	14.4%
O=C(NCCCn1ccnc1)c1ccc(-c2ccccc2)cc1	15.4%	-16.9%	?	12.2%	.	24.3%
CCOC(=O)N1CCC(N2C(=O)c3ccccc3C2Nc2ccccc2C)CC1 (stereo unspecified)	?	-4.9%	-4.4%	8.1%	-3.4%	31.1%
Cc1cc(C)cc(NC(=O)CCS(=O)(=O)c2cccc3nsnc23)c1	-6.7%[59 µM]	-22.9%	-6.3%	.	.	6.7%
O=c1nc(N/N=C/c2ccccn2)cn[nH]1	2.6%	17.8µM*	2.51µM*	23.0%	5.01µM*	58.7%
COC(=O)C1=C(C)N(C)C(=O)NC1c1ccc(O)c(OC)c1 (stereo unspecified)	-9.6%[59 µM]	-24.8%	-5.4%	-4.0%	?	20.4%
O=C(O)C1=NN(c2ccccc2)C(=O)CC1	-2.4%	-2.8%	?	8.3%	7.2%	29.2%
Cn1cccc1Cc1nnc(SCC(=O)N2CCCC2)n1CCc1ccccc1	?	-25.7%	?	14.7%	.	11.8%
